Screen size: about 50,000 compounds; about 350 (0.7%) were called active. Rule as the data show it: active = inhibition above about 60%; inactive = the rest. The sample as a whole holds a higher share of actives than the screen did.
Target: Dual specificity protein phosphatase 3 (Homo sapiens) (UniProt P51452)
Assay: human DUSP3 activity blockers – biochemical, colorimetric, HTS, primary screen (AID 1992)
Conditions: recombinant VHR phosphatase, colorimetric substrate read-out; at 20 µM; hits give high values

Sequence of Dual specificity protein phosphatase 3 (Homo sapiens) (P51452 whole entry, looked up): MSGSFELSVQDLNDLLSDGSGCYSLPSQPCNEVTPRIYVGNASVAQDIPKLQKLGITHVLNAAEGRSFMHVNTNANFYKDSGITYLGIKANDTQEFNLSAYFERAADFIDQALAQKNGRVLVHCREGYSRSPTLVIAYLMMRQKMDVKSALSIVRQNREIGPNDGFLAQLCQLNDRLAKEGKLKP

Row | Structure (SMILES) | inhibition
1 | Cc1cccc(NC(=O)CCCOc2ccccc2)c1C | -23.5% (inactive)
2 | COc1ccccc1OCCCCOc1c(C)cccc1C | 27.1% (inactive)
3 | O=C(Nc1c(Cl)cccc1Cl)c1ccc(Cl)c(Cl)c1 | -2% (inactive)
4 | O=C(Nc1cccc2ccccc12)c1ccc(-c2ccccc2)cc1 | -1.1% (inactive)
5 | CCOC(=O)CCCN1C(=O)/C(=C/c2ccccc2)SC1=S | -3.8% (inactive)
6 | O=C1NC(=O)C(=Cc2cccc(OCc3ccccc3)c2)C(=O)N1 | -24.8% (inactive)
7 | C=CCc1ccccc1OCCOc1c(I)cc(/C=C2/SC(=S)N(C)C2=O)cc1OC | -23.1% (inactive)
8 | COc1ccc(/C=N/NC(=O)C2CC2)c(OC)c1OC | -32.4% (inactive)
9 | CCCCOc1ccc(/C=C2/C=C(c3ccccc3)OC2=O)cc1 | 21.2% (inactive)
10 | O=C(Nc1cccc(Br)c1)C(=O)NC1CCCC1 | -18.7% (inactive)
11 | CCOC(=O)c1c(NC(=O)c2cc(OC)c(OC)c(OC)c2)sc(C(N)=O)c1C | 1.3% (inactive)
12 | O=C1C=CC(=O)N1Nc1c(Cl)cc(Cl)cc1Cl | 102% (active)
13 | O=C(NCCN1CCOCC1)c1cc2nc(-c3ccc([N+](=O)[O-])cc3)cc(C(F)(F)F)n2n1 | -23.4% (inactive)
14 | CC1(C)CC(NC(=O)c2ccccc2C(=O)O)CC(C)(C)N1 | -26.8% (inactive)
15 | Cc1ccc2c(c1)C(c1ccccc1[N+](=O)[O-])CC(=O)N2 (configuration not stated) | -4.5% (inactive)
16 | O=C(NCCCn1ccnc1)c1ccccc1[N+](=O)[O-] | 5.9% (inactive)
17 | CCCOC(=O)c1ccc(N=Cc2ccc([N+](=O)[O-])cc2)cc1 | 3.4% (inactive)
18 | CCn1c(=O)c(C(=O)Nc2ccccc2Br)c(O)c2ccccc21 | -20.9% (inactive)
19 | CCOc1ccc(N2C(=O)NC(=O)/C(=C/c3ccc(-c4ccccc4[N+](=O)[O-])o3)C2=O)cc1 | 19% (inactive)
20 | COC(=O)c1cc(C(=O)Nc2ncccc2C)cc([N+](=O)[O-])c1 | 7.6% (inactive)
21 | CN(C)CCOC(=O)CCN1C(=O)/C(=C/c2ccc(Cl)cc2Cl)SC1=S | -1.5% (inactive)
22 | O=C1N=c2ccc(I)cc2=C1c1[nH]c(=S)[nH]c1O | -37.4% (inactive)
23 | Cc1cc(C(=O)N/N=C/c2ccc(Br)c([N+](=O)[O-])c2)n[nH]1 | -1.6% (inactive)
24 | CCCCCCOc1ccc(/C=C2/C(=O)ON=C2c2ccccc2)cc1 | 1.2% (inactive)

Row | Structure (SMILES) | inhibition
25 | CCOC(=O)C1=C(O)CSC1=Nc1cccc(Cl)c1 | -1.6% (inactive)
26 | O=C1N/C(=N\N=C\c2ccccc2O)SC1Cc1cccc(C(F)(F)F)c1 (configuration not stated) | -19.6% (inactive)
27 | CC1=NN(c2ccc(S(N)(=O)=O)cc2)C(=O)/C1=C\c1ccc(-c2cc([N+](=O)[O-])ccc2C)o1 | 77.1% (active)
28 | CCN(CC)C(=O)CSc1nc(O)c(Cc2ccccc2)c(=O)n1-c1ccc(OC)cc1 | 26.5% (inactive)
29 | CCC(=O)N(CCC1(c2ccc(F)cc2)CCOC(C)(C)C1)Cc1ccc(OC)c(OC)c1 (configuration not stated) | -8.3% (inactive)
30 | Cc1cc2c(cc1C)-c1nc3ccccc3c(=O)n1C(C)(C)C2 | -9.1% (inactive)
31 | CC(=O)N(C1=C(Cl)C(=O)c2ccccc2C1=O)c1cccc(Br)c1 | 84.5% (active)
32 | O=S(=O)(O)c1nc2ccccc2n1-c1ccccc1 | 91.8% (active)
33 | COC(=O)Cn1cc(/C=C2\C(=O)NC(=O)N(c3cc(C)cc(C)c3)C2=O)c2ccccc21 | -5.9% (inactive)
34 | CCOC(=O)C1=C(O)CSC1=Nc1ccc(F)cc1 | 104% (active)
35 | O=C(NCCCn1ccnc1)c1cc2c(ccc3ccccc32)oc1=O | -14.2% (inactive)
36 | Fc1cnc(NN=Cc2cccs2)nc1N1CCOCC1 | -10.8% (inactive)
37 | COc1ccc(C2C(C(=O)/C=C/c3ccccc3)=C(O)C(=O)N2CCCCCC(=O)O)c(OC)c1 (configuration not stated) | 29.2% (inactive)
38 | Cc1ccc(S(=O)(=O)c2ccc(Oc3ccc(Cl)cc3)cc2)cc1 | -26.6% (inactive)
39 | Cc1ccc(-c2cc(C(=O)N3CC(C)CC(C)C3)c3ccccc3n2)cc1C (configuration not stated) | 30.2% (inactive)
40 | O=C(Nc1ccccc1C(=O)O)c1ccc(NC(=O)c2cccs2)cc1 | -7.6% (inactive)
41 | CCOC(=O)c1sc(C)c(C(N)=O)c1N | 0.2% (inactive)
42 | O=C1C(=O)N(Cc2ccccc2)C2C=CC=CC12 (configuration not stated) | 7.6% (inactive)
43 | Oc1ccc(Br)cc1/C=N/Nc1ccccn1 | -11% (inactive)
44 | CCOc1ccc(-c2cc(C(=O)Nc3ccncc3)c3ccccc3n2)cc1 | -20.9% (inactive)
45 | COC(=O)C1=C(C)N=c2s/c(=C\c3cc(OC)c(OC)cc3[N+](=O)[O-])c(=O)n2C1c1ccccc1 (configuration not stated) | -6% (inactive)
46 | COc1ccc(C=O)c2c(O)cccc12 | 2.1% (inactive)
47 | COC(=O)C(=C/C=C/N(C)C)C(=O)OC | -1.7% (inactive)
48 | CCOC(=O)C1=C(C)N=c2s/c(=C\c3cc(OC)c(O)c(OC)c3)c(=O)n2C1c1ccccc1 (configuration not stated) | 35.5% (inactive)

Row | Structure (SMILES) | inhibition
49 | Cc1c(C#N)sc2nc(-c3ccccc3)nc(/N=C/N(C)C)c12 | -22.8% (inactive)
50 | COc1ccc(CN=CC2=C(O)CC(c3ccccc3)CC2=O)cc1 (configuration not stated) | 15.4% (inactive)
51 | COc1cc(/C=c2\sc3nc4c(C)cc(C)cc4n3c2=O)cc(Br)c1O | -5.5% (inactive)
52 | Cc1cc(C)c(NS(=O)(=O)c2ccc3ccccc3c2)c(C)c1 | -0.6% (inactive)
53 | O=C1/C(=C/c2ccc(-c3ccc(Cl)cc3C(=O)O)o2)Sc2ccccc21 | 15.2% (inactive)
54 | O=C(O)c1cc(-c2ccc(C=C3C(=O)c4ccccc4C3=O)o2)ccc1O | 9.3% (inactive)
55 | CC12CCC(CC1=O)C(C)(C)N2 (configuration not stated) | -18.3% (inactive)
56 | C=C(C)COc1ccc2oc(-c3ccccc3)c(C(=O)O)c2c1 | -5.7% (inactive)
57 | C=CCN1C(=O)/C(=C\c2cccn2-c2cccc([N+](=O)[O-])c2)C(=O)NC1=S | 85.9% (active)
58 | Cc1cc(C)c2nc3s/c(=C\c4ccc(-c5ccccc5C(=O)O)o4)c(=O)n3c2c1 | 69.3% (active)
59 | Cn1/c(=N/N=C/c2cc(Br)ccc2O)sc2ccccc21 | 114% (active)
60 | O=C1N/C(=N/N=C/c2ccc3c(c2)OCO3)SC1c1ccccc1 (configuration not stated) | -3.2% (inactive)
61 | Cc1ccc(/C=C2/C=C(c3ccccc3)OC2=O)o1 | 74.2% (active)
62 | O=C1S/C(=C/c2ccc(-c3ccc(Cl)cc3Cl)o2)C(=O)N1c1ccccc1 | -7.5% (inactive)
63 | O=C(Nc1cccc(O)c1)c1cccnc1 | -14.8% (inactive)
64 | CC(C)CN1C(=O)/C(=C/c2cccc(Oc3ccccc3)c2)SC1=S | -0.1% (inactive)
65 | COc1ccc(CCNS(=O)(=O)c2cccc([N+](=O)[O-])c2)cc1 | 8.5% (inactive)
66 | COc1ccc(/C=C2/C(C)=C(C#N)c3nc(N)c(C#N)c(C)c32)cc1OC | 24% (inactive)
67 | COC(=O)C1=NNC2(C)C(=O)N(c3ccccc3OC)C(=O)C12 (configuration not stated) | 97% (active)
68 | Cc1cc(OCC(=O)Nc2cccnc2)ccc1Cl | -1.1% (inactive)
69 | CCOc1cccc2c1NC(C)(C)C(=S)C2=C1SC(C(=O)OC)=C(C(=O)OC)S1 | -4.6% (inactive)
70 | Cc1ccccc1NCC(=O)N/N=C\c1cc([N+](=O)[O-])cc(Br)c1O | 31.8% (inactive)
71 | O=C(CCc1n[nH]c(=O)[nH]c1=O)N/N=C/c1ccc([N+](=O)[O-])cc1 | -17.4% (inactive)
72 | CCOC(=O)c1c(NC(=O)Cc2ccc(Cl)cc2)sc(C(=O)Nc2cccc(OC)c2)c1C | -1.7% (inactive)

— PubChem BioAssay AID1992 (Sanford-Burnham Center for Chemical Genomics, 2009)
